KCNH2 WT inh: KCNH2 (human, wildtype) channel inhibition. U2OS, BacMam KCNH2, thallium flux FluxOr; hits give low values. activity change, % at 1.84 µM. 340,000 tested, 0.37% active. AID 720551;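 active = maximum activity change below -70%; inconclusive = maximum activity change between -70% and -50%; inactive = maximum activity change above -50%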; also: % is scaled to controls: 0 for no effect and ±100 for the full control effect
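U2OS cells transduced with wild-type KCNH2 virus are loaded with FluxOr dye for 45 min, and thallium flux is measured in kinetic reads before and after stimulation buffer. Rate constants are normalized to DMSO controls.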
TRPV1 potentiator: potentiators of human vanilloid receptor 1 (TRPV1) | Q8NER1 | TRPV1-expressing cells, Fluo-8 calcium influx, capsaicin EC20 potentiation | potentiation, % at 8.33 µM | 320,000 tested, 0.02% active | AID 540277; in the data active = potentiation above about 80%; inconclusive = between about 30% and that limit; also: 0% is about no effect
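Fluo-8 calcium influx in TRPV1-expressing cells, kinetic read (ex 480/em 520 nm). Compound added and read 3 min for agonist activity, followed by capsaicin at EC20 final and 2 min further read for enhancement.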
KCNH2 3.1 block: inhibitors of human KCNH2 3.1 potassium channel isoform | U2OS KCNH2 3.1, thallium flux FluxOr; hits give low values | activity change, % (tested at about 1.8 µM) | 340,000 tested, 0.95% active;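 active = maximum activity change below -70%; inconclusive = maximum activity change from -70% to -50%; inactive = maximum activity change above -50%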;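 also: thallium influx rate constant from kinetic fluorescence after stimulation buffer; % is scaled to controls: 0 for no effect and ±100 for the full control effect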
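Steps: virus added to U2OS suspension (4 h, RT, dark); medium with 10% FBS added, cells plated, 37 C overnight; FluxOr/Red40 loading buffer 45 min RT; stimulation buffer, 2 min kinetic read; rate constant normalized.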
TRPML1 agonist: human mucolipin-1 channel agonism | Q9GZU1 | 410,000 tested, 0.12% active | activation, % (no concentration beside the values) | TRPML1-expressing cells, Ca2+ dye fluorescence, FDSS; in the data active = activation above about 50%; inconclusive = mostly about 30% to 49%; also: 0% is about no effect
Target sequence (Q9GZU1 whole entry, looked up): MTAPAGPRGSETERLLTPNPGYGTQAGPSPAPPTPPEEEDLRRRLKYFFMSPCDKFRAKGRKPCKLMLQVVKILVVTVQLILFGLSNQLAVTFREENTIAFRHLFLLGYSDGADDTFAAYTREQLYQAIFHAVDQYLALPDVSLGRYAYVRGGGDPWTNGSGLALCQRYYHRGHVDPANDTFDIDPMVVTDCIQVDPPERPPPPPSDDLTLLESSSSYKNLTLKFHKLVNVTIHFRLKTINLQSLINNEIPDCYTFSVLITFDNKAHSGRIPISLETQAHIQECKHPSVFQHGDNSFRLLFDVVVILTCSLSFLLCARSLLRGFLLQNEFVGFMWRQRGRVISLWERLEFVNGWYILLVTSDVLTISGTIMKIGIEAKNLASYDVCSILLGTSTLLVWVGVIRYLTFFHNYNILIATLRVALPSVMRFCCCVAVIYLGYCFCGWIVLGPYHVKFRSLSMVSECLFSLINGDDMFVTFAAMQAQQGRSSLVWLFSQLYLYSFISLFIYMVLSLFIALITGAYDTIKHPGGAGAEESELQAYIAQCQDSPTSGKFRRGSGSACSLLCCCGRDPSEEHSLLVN
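Calcium fluorescence on an FDSS kinetic reader gave the read-out. Tet-induced TRPML1-DL cells were plated overnight, dye-loaded (Ca8 with quencher, 45-90 min, room temperature, dark), then read 110 s after compound addition, and again 110 s after 4uM final 54-4 (EC80).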
TRPML1 inh: human mucolipin-1 channel inhibition; Q9GZU1; AID 624415; activity change, negative = inhibition, % (no concentration beside the values); 390,000 tested, 0.02% active; TRPML1-inducible cells, Ca2+ dye fluorescence, FDSS; hits give low values; inhibition of EC80 agonist-evoked calcium signal; in the data active = activity change below about -50%; inconclusive = between about -30% and that limit;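 also: stimulus is agonist 54-4 at its EC80 concentration; % is scaled to controls: 0 for no effect and ±100 for the full control effect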
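Tet-induced TRPML1-DL cells loaded with Ca8 no-wash calcium dye were read kinetically on FDSS. Compound addition was followed by EC80 agonist 54-4 (4 uM final); inhibition was read over 110 s.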
TRPV1 ag: human TRPV1 agonism | 320,000 tested, 0.19% active | activation, % at 8.33 µM | TRPV1-expressing cells, Fluo-8 calcium influx, agonist mode | AID 540275; in the data active = activation above about 80%; inconclusive = between about 30% and that limit; also: 0% is about no effect
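TRPV1-expressing cells were cultured overnight at 35.5C and loaded with Fluo-8 calcium dye for 40 to 90 min at room temperature. After a 10 s baseline, compound was added and calcium influx was read kinetically for 3 min (ex 480/em 520 nm).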
Starred values were filed as active, the others as inactive; u = inconclusive; x = no result given. Rows were chosen to be rich in hits. Some 1.3% of all compounds tested hit in one or more screens of this group.

SMILES	KCNH2 WT inh	TRPV1 potentiator	KCNH2 3.1 block	TRPML1 agonist	TRPML1 inh	TRPV1 ag
CCOC(=O)c1ccc(NC(=O)CSc2nccn2Cc2ccc(OC)cc2)cc1	x	x	x	3	17	x
COC(=O)C1=C(C)N(c2ccccc2)/C(=C/c2ccco2)C1=O	-3	-17	-73*	1	11	u
O=C(O[C@H]1[C@H](Cc2ccccc2)NS(=O)(=O)[C@H]2C[C@@H]3C=C[C@]12O3)c1ccccc1Br	x	x	x	0	x	x
O=c1[nH]ncc(N2CCCCCC2)c1Cl	-9	7	-100*	0	-16	0
Cc1ccc(C(=O)N2CCN(c3ccc(NC(=O)CSc4ccc(Cl)cc4)cc3)CC2)cc1	-118*	11	-118*	-1	10	2
COC(=O)C1CCN(CC(=O)Nc2ccc3c(c2)OCCO3)CC1	2	x	-15	2	13	x
CCOc1ccc(NC(=O)N2CCN(S(=O)(=O)c3ccc4c(ccn4C)c3)CC2)cc1	x	x	x	1	12	x
CC(NC(=O)CCc1ccccc1)c1ccc2c(c1)OCO2 (configuration not stated)	-142*	-1	-2	1	29	-2
C=CC[n+]1c(C)csc1Nc1ccc(C(=O)O)cc1	x	9	-79*	0	11	-3
C=CCOC(=O)C(C#N)c1nc2ccccc2nc1N1CCN(Cc2ccc3c(c2)OCO3)CC1 (configuration not stated)	-111*	-24	-103*	4	42	-6
COc1ccccc1CNC(=O)CN(C)S(=O)(=O)c1cccc2cccnc12	-1	15	-125*	0	-8	2
CC(C)Oc1cccc(C(=O)C2CCCN(Cc3cccn3-c3ccccn3)C2)c1 (configuration not stated)	u	7	-81*	-1	1	6
O=C(Nc1cccc(C(=O)Nc2cccc(Br)c2)c1)c1ccccc1	9	-7	-18	0	2	15
N/C(=N\OC(=O)c1ccc(Cl)cc1)c1nonc1N	-18	-1	6	1	16	81*
O=S(=O)(c1ccc2ncccc2c1)N1CCN(c2nc(-c3cccs3)nc3ccccc23)CC1	x	x	x	0	x	x
Cc1ccc(-c2nn3c(C)nnc3s2)cc1N	-289*	1	12	1	32	0
COc1ccc2c(c1)c1c(c(=O)n(-c3cc(Cl)ccc3C)c(=O)n1Cc1ccc(F)cc1)n2C	x	x	x	1	-3	x
OCCC1CN(Cc2ccc(-n3cccn3)cc2)CCN1Cc1ccccc1 (configuration not stated)	12	4	1	0	34	1
CN(CC(O)COC(c1ccccc1)c1ccccc1)C1CCCCC1 (configuration not stated)	10	-2	-49	2	1	4
CCN(CC)S(=O)(=O)c1cc(NC(=O)NCCCl)ccc1C	-1	-6	5	0	-13	-4
Cc1cccc(-n2ncc(C(=O)N3CCN(Cc4ccccc4)CC3)c2C2CCN(C(=O)OC(C)(C)C)CC2)c1	x	x	x	51*	-15	x
O=[N+]([O-])c1ccc(/C=N\NS(=O)(=O)c2ccc(F)cc2)o1	12	-4	-85*	0	25	-1
O=C(/C=C/c1ccc(Br)cc1)c1ccc(NC(=O)c2ccco2)cc1	0	3	-3	1	-26	8
COc1cc(NC(=O)c2cc(-c3ccccc3)on2)cc(OC)c1OC	-4	9	3	0	20	-3
CC(C)CC(=O)N1C/C=C\C[C@@H](c2ccc(Cl)cc2)N(Cc2ccc(Cl)cc2)C(=O)[C@@H]1Cc1ccccc1	x	x	x	0	x	x
SMILES	KCNH2 WT inh	TRPV1 potentiator	KCNH2 3.1 block	TRPML1 agonist	TRPML1 inh	TRPV1 ag
COc1ccc(CCNCC(O)COc2ccc(Cl)cc2)cc1OC (configuration not stated)	37	-7	u	2	-7	13
Cc1ccc(C)c(Cn2c(SCC(=O)N(C)Cc3ccccc3)nc3ccccc32)c1	x	x	x	0	53	x
Cc1c(Cn2cnc3c(cnn3C(C)(C)C)c2=O)cccc1C(F)(F)F	x	x	x	1	12	x
CCOc1ccc(CNC(=O)CCCn2c(=O)c3cccn3c3ccc(F)cc32)cc1	x	x	x	4	15	x
C/C(=C\C=C(C#N)C#N)c1cc(C#N)c(N)o1	5	2	18	54*	3	10
O=S(=O)(Nc1cc(C(F)(F)F)ccc1N1CCOCC1)c1ccccc1	5	1	3	0	10	11
CC1CCN(C(=O)CSc2c(C(C)C)cnc3c2c(=O)n(C)c(=O)n3C)CC1	x	x	x	2	-19	x
CCOC(=O)C1(CCOc2ccccc2)CCN(Cc2nccn2CC)CC1	14	-6	1	0	9	8
Cc1cccc(NC(=O)c2ccc(OC3CSC3)cc2)c1	-4	3	-36	2	8	u
Cc1ccc(C2C(C#N)=C(N)SC(N)=C2C#N)c(C)c1	-8	25	-7	64*	1	-1
O=C(CCNC(=O)c1ccc([N+](=O)[O-])cc1)NCCC1=CCCCC1	2	0	1	0	5	1
COc1ccccc1CNC(=O)CN1C(=O)COc2ccc(S(=O)(=O)N3CCC(C)CC3)cc21	x	x	x	2	-1	x
COc1cccc(CNC(=O)CCC2CCCN(C(=O)CCn3cncn3)C2)c1 (configuration not stated)	3	8	-94*	-1	3	1
Cc1cc(C(=O)NCCC2=CCCCC2)ccc1[N+](=O)[O-]	-7	-22	5	0	10	83*
CC(C)NC(=S)NC(c1ccccc1)(c1ccccc1)c1ccccc1	-6	-4	-43	70*	-2	u
CC(=O)Nc1ccccc1OCc1cc(=O)n2c3c(sc2n1)CCCC3	x	x	x	0	-4	x
COc1ccc(-n2ncc(C(=O)N3CCN(Cc4ccccc4)CC3)c2C2CCN(C(=O)OC(C)(C)C)CC2)cc1	x	x	x	1	8	x
C/C(CC(=O)Nc1cc(C)ccn1)=N\NC(=O)c1ccccc1C	-14	7	7	61*	-11	6
CCOC(=O)c1cc(-c2ccccc2)n(CCC(=O)Nc2ccc(Cl)c(C(F)(F)F)c2)c1C	x	x	x	10	-6	x
CCCCn1c(=N)n(CC(O)COc2ccccc2)c2ccccc21 (configuration not stated)	8	1	-23	0	5	6

Assay outcomes as filed in PubChem.
